In PubChem BioAssay (EPA / NIEHS) one finds outcome and AC50 data, which are given here for 22 compounds.

Assay [1] is described as follows: Tanguay_ZF_120hpf_OTIC_legacy: (Legacy) Oregon State University Tanguay Lab 120 Hour Post-fertilization zebrafish Assay for Otic Vesicle Malformation (AID 2283639). A digest of the protocol: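 Binary scoring of otic vesicle defects at 120 hpf in zebrafish (Tropical 5D) held under static exposure at 28C, sealed and shaded, with final DMSO 0.64%. Embryos dying by 24 or 120 hpf excluded; fitted positively against DMSO.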

Assay [2] is described as follows: Tanguay_ZF_120hpf_BRAI_legacy: (Legacy) Oregon State University Tanguay Lab 120 Hour Post-fertilization zebrafish Assay for Brain Malformation (AID 2283641). A digest of the protocol: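 Wild-type 5D larvae, static waterborne exposure to 120 hpf, 28C, 0.64% v/v DMSO. Brightfield scoring of brain defects, binary; dead embryos excluded. Positive ctrl 5uM trimethyltin chloride.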

A short description of assay [3]: Tanguay_ZF_120hpf_PFIN_legacy: (Legacy) Oregon State University Tanguay Lab 120 Hour Post-fertilization zebrafish Assay for Pectoral Fin Malformation (AID 2283648).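 Further: each larva judged yes or no for fin defect by brightfield with dead larvae skipped.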 A digest of the protocol:
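Binary pectoral fin malformation call at 120 hpf by brightfield microscopy; 5D wild-type zebrafish, chorion removed at 4 hpf, one embryo per well from 6 hpf, static exposure at 28C; DMSO (0.64% final) as baseline.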

Assay [4] in a line: Tanguay_ZF_120hpf_PIG_legacy: (Legacy) Oregon State University Tanguay Lab 120 Hour Post-fertilization zebrafish Assay for Pigmentation Malformation (AID 2283650).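 Further: dechorionated Tropical 5D zebrafish embryos exposed singly from 6 to 120 hpf.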 A digest of the protocol: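 Brightfield scoring of pigmentation malformation at 120 hpf, recorded as binary present/absent per larva. Exposure: dechorionated 5D wild-type embryos, one per well, static from 6 hpf at 28C, final DMSO 0.64% (vol/vol). Dead embryos not scored.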

Assay [5] is described as follows: Tanguay_ZF_120hpf_CIRC_legacy: (Legacy) Oregon State University Tanguay Lab 120 Hour Post-fertilization zebrafish Assay for Circulatory Malformation (AID 2283651). A digest of the protocol: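 Binary circulatory malformation call at 120 hpf by brightfield imaging of zebrafish larvae; chorion removed at 4 hpf, static exposure from 6 hpf in sealed dark plates at 28C, final DMSO 0.64%; non-mortality endpoints skipped if embryo died.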

The nature of assay [6]: Tanguay_ZF_120hpf_PE_legacy: (Legacy) Oregon State University Tanguay Lab 120 Hour Post-fertilization zebrafish Assay for Pericardial Edema (AID 2283640).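 On AC50: potency for increased incidence of pericardial edema versus DMSO baseline.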 The method in brief:
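Embryos from wild-type 5D adults were staged, then dosed in 0.64% DMSO. They were kept sealed in the dark at 28C until 120 hpf. Pericardial edema was then recorded as present or absent.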

A short description of assay [7]: Tanguay_ZF_120hpf_SOMI_legacy: (Legacy) Oregon State University Tanguay Lab 120 Hour Post-fertilization zebrafish Assay for Somite Malformation (AID 2283647). A digest of the protocol:
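Read-out: presence or absence of somite malformation in 120 hpf larvae, gain-of-signal relative to DMSO baseline. Embryos lacked chorion (pronase, 4 hpf) and were exposed statically from 6 hpf at 28C; dead larvae not scored.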

A short description of assay [8]: Tanguay_ZF_120hpf_CFIN_legacy: (Legacy) Oregon State University Tanguay Lab 120 Hour Post-fertilization zebrafish Assay for Caudal Fin Malformation (AID 2283649). A digest of the protocol:
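Binary presence or absence of caudal fin malformation at 120 hpf, read by brightfield microscopy, with DMSO as baseline. Larvae came from 5D wild-type embryos exposed statically from 6 hpf at 28C after pronase dechorionation.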

Read-out in assay [9]: solute carrier (SLC22A6), SLC22A6 (gene 9356)
Nature of the assay: LTEA_HepaRG_SLC22A6: Life Technologies and Expression Analysis (LTEA) Assay for solute carrier (SLC22A6) using HepaRG (AID 2283653; active means hit-call score of the fitted dose curve at least 0.9, where 1 is the maximum; inactive means score below 0.9). The following applies: mRNA level, 48 h; actives raise or lower the signal. How it is done: LTEA_HepaRG is a cell based, multiplexed-readout assay that uses HepaRG, a human liver cell line, with measurements taken at 48 hours after chemical dosing on a 96-well plate.LTEA_HepaRG_SLC22A6 is one of 102 assay component(s) measured in the LTEA HepaRG cell culture assay. It is a marker of NR mediated transport.Data from the assay component LTEA_HepaRG_SLC22A6 was analyzed into 1 endpoint. This assay endpoint, LTEA_HepaRG_SLC22A6, was analyzed with bidirectional fitting relative to DMSO as the negative control and baseline of activity. Using a type of inducible reporter, measures of mRNA induction for gain or loss-of-signal activity can be used to understand regulation of transcription factor activity. To generalize the intended target to other relatable targets, this assay endpoint is annotated to the transporter intended target family, where the subfamily is organic anion transporter.
A total of 1060 chemcials from the ToxCast library were tested in eight-point concentration-response experiments. Cell culture and cytotoxicity assays were conducted at Thermo Fisher Scientific's Custom Services facility (Madison, WI). A single lot of human HepaRG cells (Thermo Fisher Scientific, Frederick, MD) was used for the cell culture experiments. 96-well format collagen type I coated plates of human HepaRG cells were prepared using established methods. Briefly, cryopreserved HepaRG cells were thawed, plated at a density of approximately 100,000 cells/well in HepaRG Thaw, Plate, and General Purpose media (HPRG770, Thermo Fisher Scientific), and incubated for 48 hours. 0.5% DMSO was selected as vehicle control to balance the requisite need of DMSO in HepaRG cultures to maintain differentiation (for example, baseline metabolism, proportions of hepatocytes vs. cholangiocytes), while enabling further hepatic receptor pathway activation (for example, PXR and CAR) in response to chemical exposure. 48 hours after plating, the culture medium was replaced with HepaRG Serum-Free Incudtion Media. Cells were exposed to each test chemical in duplicate and maintained in CO2 incubators for another 48 hours. Chemical plates were thawed to room temperature and 200x concentrations of treatment groups were prepared. 8-point conentration-reponse curves were made with the highest exposure at 100 uM, followed by half-log dilutions, all in 0.5% DMSO. Each test plate contained variouse controls, induction positive controls (1mM phenobarbital), cytotoxicity positive controls ([…] aflatoxin B1), vehicle controls (0.5% DMSO), and total lysis controls (0.5% DMSO). Cell morphology images were taken using an Essen IncuCyte FLR automated microscope, with six 96-well plates imaged in about 24 minutes. Images were captured and exported and JPEG files. Spent culture media was transfered to black-well plates for the LDH assay, and remaining media was sorted at -80 C for later use. Cells were treated with RLT buffer and frozen until shipped for gene expression analysis. Total RNA was isolated from the cell suspension in 75 uL of Buffer RLT (Qiagen, Germantown, MD 20874) by Quintiles/Expression Analysis (Durham, NC) using a custom isolation procedure. Total RNA from each plate well was transferred to a preamplification plate. Fluidigm's 96.96 Dynamic ArrayTM (Fluidigm, Amsterdam, the Netherlands) technology was used for gene expression analyses by quantitative reverse transcription polymerase chain reaction (qRT-PCR, performed by Quintiles/Expression Analysis, Durham, NC)89. Standard TaqManTM Assays (Applied Biosystems/ThermoFisher Scientific, Foster City, CA) were used to assess the expression of 93 genes selected based on their selectivity and sensitivity to important hepatic receptors known to be modulated by environmental chemicals; importance in human hepatocyte functionality; and hepatotoxicity. […]

Inconclusive results are not listed. Calls of active or inactive are those of the source. How the source made its calls, unless noted: active means hit-call score of the fitted dose curve at least 0.9, where 1 is the maximum; inconclusive means response in the unintended direction; inactive means score below 0.9.

In general, AC50 refers to the concentration at which the activity in the assay is half-maximal.

Consider `COc1ccc(C)cc1N`, for which the call in assay [1], in assay [2], in [3], in assay [4] and in assay [5] was inactive.
Regarding `CCc1c(C(=O)NN2CCCCC2)nn(-c2ccc(Cl)cc2Cl)c1-c1ccc(Br)cc1`, the result in assay [6], in [2], in [7], in [4] and in assay [5] was inactive.
Turning to `CCCCCC(=O)O`, the result in assay [6], in assay [2], in assay [7], in assay [3], in [4] and in [5] was inactive.
Turning to `Cc1ccccc1Cl`, the outcome in [6], in [2], in assay [7], in [3], in assay [8] and in [4] was inactive. Moreover, the call in [5] was inactive.
For the compound `COC(=O)c1ccc(O)cc1`, the compound was called inactive in assay [6], in assay [2], in assay [7], in assay [3], in [4] and in assay [5].
For `CCCCCCOCCO`, the compound was classed as inactive in assay [6], in assay [2], in assay [7], in assay [3] and in [5].
`COCCOC[C@H](CC1(C(=O)NC2CCC(C(=O)O)CC2)CCCC1)C(=O)Oc1ccc2c(c1)CCC2` (some centres undefined): the result in [6], in assay [2], in assay [7], in assay [3], in [4] and in [5] was inactive.
`CCOC(=O)C(C)(C)Oc1ccc(Cl)cc1`: the outcome in [6], in assay [2], in assay [7], in assay [4] and in assay [5] was inactive.
On to `CC(C)c1ccc(C(=O)N=C(N)N)cc1S(C)(=O)=O`, for which the call in assay [6], in assay [2], in [3], in assay [8], in assay [4] and in assay [5] was inactive.
On to `O=c1[nH]cc(F)c(=O)[nH]1`, for which the result in assay [6], in assay [2], in assay [3], in [8] and in [4] was inactive.
Consider `CCCCCCC(=O)OCC`, for which the result in assay [6], in assay [2], in assay [7], in assay [3], in assay [4] and in assay [5] was inactive.
For `CCOc1ccc2c(c1)C(C)=CC(C)(C)N2`, the compound was classed as inactive in assay [6], in [2], in assay [3], in assay [8], in assay [4] and in [5].
For `CC1(C)CC(N=C=O)CC(C)(CN=C=O)C1` (centres undefined), the outcome in [6], in assay [2], in assay [7], in assay [3], in assay [8] and in assay [4] was inactive. The call in [5] was inactive.
As to `CC(C)(C)c1cc(O)c(C(C)(C)C)cc1O`, the AC50 in assay [6] was 34.3 µM (active). Also, the call in assay [2], in assay [7], in [8], in assay [4] and in assay [5] was inactive.
Take `Cc1ccc(C)c(C)c1`: the call in [6], in assay [2], in assay [7], in assay [8], in assay [4] and in assay [5] was inactive. The compound was classed as inactive in [9].
With `Nc1ccc(S(=O)(=O)c2ccc(N)cc2)cc1`, the compound was called inactive in [1], in [3], in assay [4] and in assay [5].
As to `COc1ccc(S(=O)(=O)N2C(=O)[C@@](c3ccccc3OC)(N3C[C@H](O)C[C@H]3C(=O)N(C)C)c3cc(Cl)ccc32)c(OC)c1`, the outcome in assay [6], in assay [2], in assay [7], in assay [3], in assay [4] and in assay [5] was inactive.
On to `OC[C@@H](O)[C@@H](O)[C@H](O)[C@H](O)CO`, for which the outcome in assay [6], in assay [2], in assay [3], in [8] and in assay [4] was inactive.
For `CCCCC(CC)COC(=O)CC(C(=O)OCC(CC)CCCC)S(=O)(=O)O` (centres undefined), the outcome in assay [6], in [2], in [7], in assay [3], in [4] and in assay [5] was inactive.
On to `CCCCCCCCCCCC(=O)OC`, for which the compound was classed as inactive in assay [6], in [7], in [3], in assay [4] and in assay [5].
`Cc1cccc(C)c1O`: the compound was called inactive in assay [6], in [2], in assay [3], in assay [4] and in assay [5].
Take `O=[N+]([O-])C(CO)(CO)CO`: the compound was called inactive in assay [6], in assay [2], in [8], in assay [4] and in assay [5].
